# Source: PubChem BioAssay (NCATS)
# Records with an inconclusive call do not appear. Values without a mark were called inactive. Activity calls are given as the source filed them. Unless noted, the call rests on the fitted dose curve.
# Key:
# [1] = Cell Viability - BJ (AID 421); conditions: BJ fibroblast viability, qHTS;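 further: potency means the concentration at half of the fitted maximal effect; cells exposed to compound for 40 hours at 37 °C before readout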
# Outline: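 Cytotoxicity in human BJ foreskin fibroblasts is scored as loss of cellular ATP after a 40-hour exposure, measured by luciferase luminescence. Controls are DMSO and 100 uM tamoxifen.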
# [2] = Cell Viability - Jurkat (AID 426;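 active means dose-dependent loss of cell ATP signal giving a full or clear fitted curve, ranked by lower potency value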;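 further: potency means the concentration at half of the fitted maximal effect; cells exposed to compound for 40 hours at 37 °C before ATP read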); conditions: qHTS
# Outline: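 Seed 5000 Jurkat E6-1 cells/well; add compound; incubate 40 hr at 37 °C; add CellTiter-Glo; wait 20 min at room temperature; read luminescence. Fit concentration-response with Hill equation for AC50.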
# [3] = Cell Viability - Hek293 (AID 427;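 active means compounds whose dose-response curve shows a full or clear partial loss of cell viability, called from curve shape rather than a numeric limit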;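 further: potency means the concentration at half of the fitted maximal effect; cells exposed to compound for 40 hours at 37 °C before reading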); conditions: qHTS
# Outline: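 qHTS, human embryonic kidney (adenovirus-transformed) cells; 40 hr cpd, 37 °C; CellTiter-Glo ATP luminescence. Norm: DMSO = 0, 100 uM tamoxifen = 100% inhibition. Hill-fit AC50.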
# [4] = Cell Viability - HepG2 (AID 433); conditions: qHTS;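 further: potency means the concentration at half of the fitted maximal effect; cells exposed to compound for 40 hours; potency for ATP loss meaning cytotoxicity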
# Outline: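 In this qHTS format, a 40 h, 37 °C compound incubation of HepG2 cells in complete medium precedes a 20 min CellTiter-Glo step at room temperature. Tamoxifen and doxorubicin serve as positive controls; Hill-equation fits yield AC50.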
# [5] = Cell Viability - MRC5 (AID 434); conditions: MRC5 lung fibroblast viability, qHTS;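 further: potency means the concentration at half of the fitted maximal effect; cells exposed to compound for 40 hours at 37 °C; potency reflects cytotoxicity seen as loss of intracellular ATP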
# Outline: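 MRC5 normal human lung fibroblasts (1500/well) were treated with compounds for 40 hr at 37 °C in complete medium, and viable cells were measured as intracellular ATP by CellTiter-Glo luminescence. AC50 came from Hill fits, normalized to DMSO and 100 uM tamoxifen.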
# [6] = Cell Viability - SK-N-SH (AID 435); conditions: SK-N-SH neuroblastoma cell viability qHTS;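 further: potency means the concentration at half of the fitted maximal effect; compound exposure lasted 40 h at 37 °C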
# Outline: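 Human neuroblastoma line, 40 h exposure at 37 °C, ATP quantified via luciferase luminescence; DMSO and 100 uM tamoxifen define 0 and 100% inhibition for AC50 fitting.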
# [7] = target: Mitogen-activated protein kinase 10 (Mus musculus) (UniProt Q61831); assay: JNK3 AlphaScreen Assay (AID 530; active means well fitted curve in either direction with a large enough effect, not every such curve was filed as active;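 further: kinase came from lysate of stimulated human HepG2 cells; signal reports phosphorylation of biotinylated GST-cJun 1-79 at Ser73 with 10 µM ATP; on the % scale 0 is the no-effect control and ±100 the full control effect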); conditions: JNK3 lysate, c-Jun phosphorylation; series mostly up to 57.1 µM
# Outline: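 JNK3 came from HepG2 lysates pre-activated with IL-1beta and TNF-alpha and phosphorylated biotinylated GST-cJun (1-79) at 10 uM ATP, pH 7.6, room temperature. Compounds were titrated. AlphaScreen signal used anti-phospho-cJun (Ser73) antibody.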
# [8] = Cell Viability - N2a (AID 540; active means well fitted curve in the direction sought with a large enough effect; an effect the other way counts as inactive or inconclusive;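 further: plate controls were DMSO alone for no effect and tamoxifen control for full effect; nearly all actives have a fitted effect of over 45% in size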); conditions: N2a mouse neuroblastoma cell viability; activity change, negative = cytotoxicity: at 92.2 µM (top of the series)
# Outline: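 First, 1500 N2a cells per well incubate 5 hr at 37 °C; next, compounds are added and incubated 40 hr at 37 °C; finally CellTiter-Glo is added and luminescence read after 20 min, with AC50 derived by Hill modeling.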
# [9] = Cell Viability - HUV-EC-C (AID 542; active means well fitted curve in the direction sought with a large enough effect; an effect the other way counts as inactive or inconclusive;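 further: cells exposed to compound for 40 hours; on the % scale 0 is the no-effect control and ±100 the full control effect; nearly all actives have a fitted effect of over 35% in size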); conditions: HUV-EC-C endothelial cell viability, qHTS; series mostly up to 92.2 µM
# Outline: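 Decrease in cellular ATP, quantified by luciferase luminescence, reflects toxicity in normal human vascular endothelial HUV-EC-C cells given compound for 40 hr in complete culture medium. Values are AC50s from concentration-response curves.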
# [10] = Cell Viability - NIH 3T3 (AID 541; active means well fitted curve in the direction sought with a large enough effect; an effect the other way counts as inactive or inconclusive;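 further: cells exposed to compound for 40 hours; plate controls were DMSO alone for no effect and tamoxifen positive control for full effect; nearly all actives have a fitted effect of over 25% in size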); conditions: NIH 3T3 cell viability, qHTS; activity change, negative = cytotoxicity: at 92.2 µM (top of the series)
# Outline: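 AC50 values reflect concentration-dependent loss of intracellular ATP in NIH 3T3 cells after 40 hr treatment in complete culture medium, quantified by luciferase-based luminescence.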
SMILES,Potency [1] [µM],Potency [2],Potency [3] [µM],Potency [4] [µM],Potency [5] [µM],Potency [6] [µM],outcome [7],"activity change, negative = cytotoxicity [8] [%]",Potency [9],Potency [10]
CC/C=C1/OC(=O)c2ccccc21,> 92,> 92 µM,> 92,> 92,> 92,> 92,inactive,3.1,inactive,
Cc1cscn1,> 92,> 92 µM,> 92,> 92,> 92,> 92,inactive,6.1,inactive,
O=C1OC(=O)c2c(Br)c(Br)c(Br)c(Br)c21,> 92,> 92 µM,> 92,> 92,> 92,> 92,inactive,-3.13,inactive,inactive
O=[N+]([O-])c1ccc(CCO)cc1,> 92,> 92 µM,> 92,> 92,> 92,> 92,inactive,-10.2,inactive,
CC(C)(c1cc(Br)c(OCC(Br)CBr)c(Br)c1)c1cc(Br)c(OCC(Br)CBr)c(Br)c1 (centres undefined),> 92,46.9 µM (active),> 92,> 92,> 92,> 92,inactive,5.75,inactive,inactive
O=[N+]([O-])c1c(Cl)cc(Cl)cc1Cl,> 92,> 92 µM,> 92,> 92,> 92,> 92,inactive,3.57,inactive,inactive
CC(N)CN (centres undefined),> 92,> 92 µM,> 92,> 92,> 92,> 92,inactive,3.26,inactive,inactive
CC(CCl)OC(C)CCl (centres undefined),> 92,> 92 µM,> 92,> 92,> 92,> 92,inactive,,,inactive
CSCCC=O,> 92,> 92 µM,> 92,> 92,> 92,> 92,inactive,-17.9,inactive,
C=Cc1ccccc1C=C,> 92,> 92 µM,> 92,> 92,> 92,> 92,inactive,7.3,inactive,
CCCCCCCN,> 92,> 92 µM,> 92,> 92,> 92,> 92,inactive,-10.2,inactive,inactive
Cc1cccc([N+](=O)[O-])c1C(=O)O,> 92,> 92 µM,> 92,> 92,> 92,> 92,inactive,11.2,inactive,
C=CCOC(=O)COCCC(C)C,> 92,> 92 µM,> 92,> 92,> 92,> 92,inactive,-4.01,inactive,inactive
Cc1cccc(C)c1[N+](=O)[O-],> 92,> 92 µM,> 92,> 92,> 92,> 92,inactive,-11.3,inactive,inactive
Cc1c(N)cccc1N,> 92,> 92 µM,> 92,> 92,> 92,> 92,inactive,-3.84,inactive,inactive
CO[Si](CCCNCCC[Si](OC)(OC)OC)(OC)OC,> 92,> 92 µM,> 92,> 92,> 92,> 92,inactive,-27,inactive,
Cc1cc(C)c(N)cc1C,> 92,> 92 µM,> 92,> 92,> 92,> 92,inactive,-1.04,inactive,inactive

SMILES,Potency [1] [µM],Potency [2],Potency [3] [µM],Potency [4] [µM],Potency [5] [µM],Potency [6] [µM],outcome [7],"activity change, negative = cytotoxicity [8] [%]",Potency [9],Potency [10]
Cc1cc([N+](=O)[O-])ccc1N,> 92,> 92 µM,> 92,> 92,> 92,> 92,inactive,-8.91,inactive,
C=C(C)OC(C)=O,> 92,> 92 µM,> 92,> 92,> 92,> 92,inactive,-6.88,inactive,
CC(C)=CCl,> 92,> 92 µM,> 92,> 92,> 92,> 92,inactive,1.02,inactive,
C[C@@H]1CC2(OC[C@]3(C)O[C@H]23)O[C@H]2C[C@@]3(C)[C@@H]4CC[C@H]5C(C)(C)C(O[C@@H]6OC[C@@H](O)[C@H](O)[C@H]6O)CC[C@@]56C[C@@]46CC[C@]3(C)[C@@H]12 (some centres undefined),> 92,> 92 µM,> 92,> 92,> 92,> 92,inactive,11,inactive,inactive
Oc1c(Cl)ccc(Cl)c1Cl,> 92,> 92 µM,> 92,> 92,> 92,> 92,inactive,-9.1,inactive,inactive
CCN(C(=O)N(CC)c1ccccc1)c1ccccc1,> 92,> 92 µM,> 92,> 92,> 92,> 92,inactive,-13.7,inactive,
O=Cc1ccccc1Cl,> 92,> 92 µM,> 92,> 92,> 92,> 92,inactive,-4.91,inactive,
OCCO,> 92,> 92 µM,> 92,> 92,> 92,> 92,inactive,-12.9,inactive,inactive
C1COC1,> 92,> 92 µM,> 92,> 92,> 92,> 92,inactive,-2.69,inactive,inactive
O=C1NC(=O)c2cc([N+](=O)[O-])ccc21,> 92,> 92 µM,> 92,> 92,> 92,> 92,inactive,-3.32,inactive,inactive
Cc1ccc(C)c(O)c1,> 92,> 92 µM,> 92,> 92,> 92,> 92,inactive,3.3,inactive,inactive
Cc1c(C(=O)O)cccc1[N+](=O)[O-],> 92,> 92 µM,> 92,> 92,> 92,> 92,inactive,5.3,inactive,inactive
O=Cc1c(Cl)cccc1Cl,> 92,> 92 µM,> 92,> 92,> 92,> 92,inactive,-16.5,inactive,
O=[N+]([O-])c1ccccc1CCO,> 92,> 92 µM,> 92,> 92,> 92,> 92,inactive,-12.5,inactive,inactive
N#CCc1ccccc1[N+](=O)[O-],> 92,> 92 µM,> 92,> 92,> 92,> 92,inactive,-1.71,inactive,inactive
Cc1ccc(C)c(N)c1,> 92,> 92 µM,> 92,> 92,> 92,> 92,inactive,-15.8,inactive,
CC(=O)CCc1ccccc1,> 92,> 92 µM,> 92,> 92,> 92,> 92,inactive,-2.11,inactive,inactive
